NS1 inh: qHTS Assay for Inhibitors of Influenza NS1 Protein Function; Potency, µM (top dose mostly 46.1 µM), for inactives: at the top dose activity, positive = more growth; 0.4% of 270,000 active; AID 2326, 2010; calls by dose curve; further: potency means the concentration at half of the fitted maximal effect; actives are rising curves; nearly all actives have a fitted effect of over 50% in size
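Growth recovery, yeast-based: influenza A NS1 expressed in S. cerevisiae causes slow growth, and suppressors are detected by OD600. The parent strain without NS1 is used as positive control.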
Pf growth 48h: Primary qHTS for delayed death inhibitors of the malarial parasite plastid, 48 hour incubation | P. falciparum luciferase growth in erythrocytes, 48 h | Potency, µM (doses to about 28.7 µM), for inactives: at the top dose activity change, negative = inhibition, most hits filed as inhibitors | 5.9% of 310,000 active | AID 504832, 2011; further: potency means the concentration at half of the fitted maximal effect; on the % scale 0 is the no-effect control and ±100 the full control effect
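In quantitative HTS format, infected erythrocytes bearing luciferase-reporter parasites were treated for a single generation at 37 C. Luminescence after adding detection reagent served as the growth measure.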
SARS PLP yeast: qHTS of Yeast-based Assay for SARS-CoV PLP | S. cerevisiae expressing SARS-CoV PLpro, growth rescue | Potency, µM (highest dose often 32.9 µM), without a hit: at the top dose activity, positive = growth rescue, usual class: activators | 0.19% of 330,000 active | AID 485353, 2010; calls by dose curve; further: potency means the concentration at half of the fitted maximal effect; 0% is about no effect; nearly all actives have a fitted effect of over 55% in size
Shiga inhibitor: A qHTS for Small Molecule Inhibitors of Shiga Toxin | Vero cells, Shiga toxin protein synthesis inhibition reporter | inhibition, % at 38.7 µM | 9.2% of 290,000 active; in the data active means inhibition mostly above about 28%, no sharp cut-off; inactive means mostly below about 43%; further: 0% is about no effect
Pf growth 96h: Primary qHTS for delayed death inhibitors of the malarial parasite plastid, 96 hour incubation; P. falciparum luciferase reporter growth, 96 h; Potency, µM (highest dose often 28.7 µM), inactives show at the top dose activity change, negative = inhibition, usual class: inhibitors; 6.9% of 320,000 active; AID 504834, 2011; further: potency means the concentration at half of the fitted maximal effect; on the % scale 0 is the no-effect control and ±100 the full control effect
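Infected RBCs, 2% Hct / 0.05% parasitemia final; luciferase-reporter P. falciparum; cpd 96 h, 37 C, 5% CO2; luciferase detection reagent; luminescence.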
Cycloheximide cs: Cycloheximide Counterscreen for Small Molecule Inhibitors of Shiga Toxin; 12% of 300,000 active; cell reporter, cycloheximide protein synthesis inhibition counterscreen; max response, %; in the data active means max response mostly above about 13%, no sharp cut-off; inactive means mostly below about 14%; further: read at 38.3 µM for the half of the compounds with a filed dose; 0% is about no effect
The depositor's hits bear a star; i = inactive; ? = inconclusive; nt = no result shown; [ ] = another dose, or the depositor's remark. Only some compounds are listed: those with a hit (about 21% of all), similar ones and a draw of the others. Unless noted, the call rests on the fitted dose curve; in most records, active means well fitted inhibition curve with a large enough effect; inconclusive means small, poorly fitted or top-dose-only effect, or another doubt; inactive means no such curve, though single readings can be large or run the other way.

SMILES	NS1 inh	Pf growth 48h	SARS PLP yeast	Shiga inhibitor	Pf growth 96h	Cycloheximide cs
CCOc1ccccc1NC(=O)CN1CCC(NC(=O)c2ccccc2C)CC1	-2.1%	?	-0.4%	-5.8	?	-4.7
COc1ccc(F)cc1CN1CCN(CC(=O)Nc2ccccc2C(=O)NC2CC2)CC1	nt	?	0.6%	nt	?	nt
Cc1cn(CCC(=O)Nc2ccc(N3CCOCC3)cc2)c2ccccc12	-5.5%	7.5%	-1.9%	60.9*	?	65.6*
O=C(/C=C\Nc1ccc(Cl)cn1)c1ccc(Br)cc1	0.1%	108.3%	0.1%	35.6	8.0%	14.1
COCC(=O)N1CCCC(C(=O)c2ccc(-c3ccccc3)cc2)C1 (stereo unspecified)	-33.6%	-5.8%	-11.6%	11.5	-6.5%	11.1*
O/N=C(/CN(O)/C=C1/C=CC=N1)c1cccs1	-4.2%	18.1%	2.3%	-2.2	14.7µM*	7.1
CCC1SC(=NC(=O)c2ccc(Cl)c(Cl)c2)NC1=O (stereo unspecified)	-70.6%	18.9%	-18.1%	43.3	-19.3%	20.1*
O=[N+]([O-])c1ccc(C[n+]2ccccc2)cc1	nt	?	-2.4%	nt	?	nt
CSc1ccc(/C=N/N2CCN(Cc3ccc(C)cc3C)CC2)cc1	5.4%	-0.6%	-2.1%	-1.8	-5.6%	-1.9
CC1Cc2cc(C(=O)O)ccc2O1 (stereo unspecified)	5.7%	5.7%	-0.5%	-2.8	41.3%	3.0
CN(C)/C=N/C1=C(C#N)C(c2cccs2)c2ccc3ccccc3c2O1 (stereo unspecified)	3.8%	-1.2%	-2.0%	66.3*	-107.9%	46.6*
O=C1CC(Sc2nnnn2-c2ccccc2)C(=O)N1c1cccc(Cl)c1 (stereo unspecified)	-59.3%	-1.6%	-23.0%	24.4	?	20.5*
O=C(Nc1ccc(N2CCOCC2)nc1)c1cccs1	nt	461.3%	2.9%	57.2*	181.8%	38.4*
COc1ccc(NC(=O)Nc2cccc(F)c2)c(OC)c1	nt	-24.0%[5.75 µM]	-0.7%	45.6	-17.6%	16.6*
CC1CCC(NC(=O)CNC(=O)c2cccs2)CC1 (stereo unspecified)	8.8%	136.5%	-1.8%	115.6*	187.4%	45.3*
O=C(COc1ccc2ccccc2c1)N/N=C/C1CC=CCC1 (stereo unspecified)	24.6%	-2.9%	7.7%	1.9	?	-3.7
CC(C)(CNC(=O)CO/N=C1/C=C2CCC3C(C(O)C[C@@]4(C)C3CC[C@]4(O)C(=O)CO)[C@@]2(C)CC1)C(O)C(=O)O (stereo partly specified)	3.5%	?	0.6%	3.6	?	-2.6
CCN(CC(=O)Nc1ccccc1C(F)(F)F)C(=O)Cc1sc(C)nc1-c1ccc(F)cc1	nt	14.7µM*	3.1%	nt	?	nt
CCOC(=O)c1sc(NC(=O)C2CC(=O)N(c3ccc4c(c3)OCCO4)C2)nc1C (stereo unspecified)	nt	?	2.2%	nt	-26.1%	nt
CC(C)CC1CC(C)(c2csc(NNC(=O)c3ccccc3)n2)OC1=O (stereo unspecified)	nt	12.8%	2.0%	17.8	1.1%	19.9
CCN(CC)C(=O)COc1ccc2c(-c3ccc(OC)cc3)cc(=O)oc2c1	-6.0%	?	-0.9%	-12.3	?	0.2
O/N=C(\c1ccccn1)C1CC1c1ccccc1 (stereo unspecified)	nt	5.2%	23.9%	-13.0	?	11.5
COc1cccc(C(=O)OCC(=O)N2CCc3ccccc32)c1OC	nt	24.9%	4.4%	nt	50.0%	nt
O=C(NC1=NCCS1)c1cccc(OC(F)F)c1	nt	415.9%	-1.3%	75.8*	i	36.3*
Cc1noc(C)c1COC(=O)c1ccccc1NC(=O)Cc1ccccc1	-32.4%	?	-5.7%	-7.1	?	-2.8
CCc1ccccc1NC(=O)CCN1C(=O)C2CC=CCC2C1=O (stereo unspecified)	6.2%	27.0%	-0.9%	-2.9	11.7µM*	-1.6
Cn1c(=O)c2c([nH]c(OCc3ccc(Cl)cc3Cl)[n+]2Cc2ccc(F)cc2)n(C)c1=O	5.5%	?	1.6%	1.5	?	-1.2
COc1cc2[nH]c(=O)c(C(=O)NCc3ccc(F)cc3)c(O)c2cc1OC	-6.3%	-11.8%	-1.5%	5.3	3.29µM*	1.2
O=C(N[C@H]1CCC(=O)N(CCSc2ccc(Br)cc2)CC1)OCc1ccccc1	nt	5.2%	0.9%	nt	?	nt
COc1ccccc1CNC(c1ccccc1)c1ccccc1	-14.0%	0.0%	2.4%	-7.5	?	-5.3

Screening results deposited in PubChem BioAssay by National Center for Advancing Translational Sciences (NCATS).
